# Shown are actives, neighbours in structure and some others; about 3.7% of the full set was active somewhere.
# TSG101-PTAP inh: inhibitors of HIV-1 PTAP binding to human TSG101, validation | Potency, µM (highest dose often 115 µM), usual class: inhibitors | 44,000 tested, under 10 active | Q99816 | Fluorescence polarization, FITC-PTAP peptide/Tsg101, 20 min | AID 1347069
#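 Fluorescence polarization binding of Tsg101 binding domain (10 uM final) to FITC-labeled PTAP-motif peptide (50 nM final) in HEPES pH 7.5/NaCl/Tween 20/EDTA/TCEP buffer; 20 min at r.t. Actives by curve class, <25 µM, efficacy <60% inhibition.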
# GALK inh: GALK (human) enzyme inhibition | 44,000 tested, under 10 active | AID 1347072 | Potency, µM (series often up to 57.5 µM), usual class: inhibitors | recombinant GALK, Kinase-Glo ATP luminescence, 1 h
#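 Reactions with and without enzyme served as controls. GALK at 5 nM phosphorylates 100 uM galactose using 35 uM ATP (HEPES pH 8.0, Mg2+) for 1 h at RT, with luminescence read 10 min after adding Kinase-Glo Plus.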
# NTMT1 inh: inhibitors of human N-terminal methyltransferase NTMT1 | Q9BV86 | NTMT1 MTase-Glo SAH luminescence, purified enzyme | Potency, µM (top dose mostly 114 µM), usual class: inhibitors | actives 2.5% (n = 59,000); further: nearly all actives have a fitted effect of over 65% in size
# Target sequence (Q9BV86 whole entry, looked up): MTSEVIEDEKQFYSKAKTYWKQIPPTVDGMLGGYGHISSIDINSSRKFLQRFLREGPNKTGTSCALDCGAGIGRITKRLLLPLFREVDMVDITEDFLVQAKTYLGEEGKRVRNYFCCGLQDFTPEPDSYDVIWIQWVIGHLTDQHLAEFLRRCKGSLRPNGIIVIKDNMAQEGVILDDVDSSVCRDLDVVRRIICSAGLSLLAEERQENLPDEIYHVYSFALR
# B2AR arrestin ag: ADRB2 beta-arrestin recruitment; Potency, µM (highest dose often 46.1 µM), most hits filed as activators; HTLA Tango cells, beta-arrestin recruitment, luciferase luminescence, 18 h; 44,000 tested, under 10 active; P07550
#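 Tango cells expressing recombinant beta2-AR and beta-arrestin were treated with compounds (up to 46 microM titration) in DMEM with 1% FBS for 18 hr at 37 degrees C. Beta-arrestin recruitment drove tTA-dependent luciferase, read by luminescence; curves were fitted and classed.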
# FH mod: Identification of activators of human fumarate hydratase by quantitative high-throughput screening; Fumarate hydratase, mitochondrial (Homo sapiens), P07954; FH coupled MDH/diaphorase resazurin fluorescence, 15 min; Potency, µM (top dose mostly 79.9 µM), most hits filed as inhibitors; actives 0.22% (n = 54,000); AID 1347055, 2019; further: the screen sought activators but most active calls are inhibition curves; nearly all actives have a fitted effect of over 45% in size
# GPR32 ag: agonists of human resolvin D1 receptor DRV1 (GPR32); O75388; CHO-K1 GPR32 beta-arrestin PathHunter luminescence, 90 min; zero percent set by DMSO-only wells; activation, % at 76.9 µM; actives 2.5% (n = 48,000);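 active means activation of at least 60% and not above a set upper limit, about 1 call in 100 departs from these limits; inconclusive means activation of 40% to 60%, or above that upper limit; inactive means activation under 40%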
# Target sequence (O75388 whole entry, looked up): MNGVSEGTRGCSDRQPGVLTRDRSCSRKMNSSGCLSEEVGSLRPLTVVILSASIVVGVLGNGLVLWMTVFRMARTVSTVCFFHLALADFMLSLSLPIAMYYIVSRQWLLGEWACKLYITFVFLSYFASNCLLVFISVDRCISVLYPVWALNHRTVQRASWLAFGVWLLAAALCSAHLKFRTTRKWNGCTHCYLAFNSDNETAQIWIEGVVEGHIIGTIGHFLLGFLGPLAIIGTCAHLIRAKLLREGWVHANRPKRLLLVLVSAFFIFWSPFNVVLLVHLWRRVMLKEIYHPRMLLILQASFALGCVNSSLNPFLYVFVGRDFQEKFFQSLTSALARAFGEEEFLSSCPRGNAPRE
#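 GPR32 activation in stably transfected CHO-K1 cells, detected as beta-arrestin recruitment by enzyme-fragment complementation. Compound exposure: 90 min, 37 °C.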
# A number is an active result; 0 = inactive; ? = inconclusive; - = not tested or not shown; ! = not active in a repeat; [ ] = remark or other dose. Unless noted, the call rests on the fitted dose curve; in most records, active means well fitted curve in the direction sought with a large enough effect; inconclusive means small, poorly fitted or top-dose-only effect, or another doubt; inactive means no such curve, though single readings can be large; an effect the other way counts as inactive or inconclusive.
SMILES,TSG101-PTAP inh,GALK inh,NTMT1 inh,B2AR arrestin ag,FH mod,GPR32 ag
COC(=O)C1=C(c2ccccc2)c2ccccc2S(=O)(=O)N1CC(=O)Nc1cccc(C(C)=O)c1,0,0,79µM,0,?,0
COc1cccc(-c2ccc3c(N)c(C(=O)c4ccc(F)cc4)sc3n2)c1,0,0,0,0,0,0
CCc1ccc(OCC(=O)Nc2ccc(Cl)c(-c3nc4ncccc4o3)c2)cc1,0,0,0,0,0,117.9
NCc1ccc(OCCCc2sc(-c3ccc4c(c3)/C(=N/Nc3nc5ccccc5s3)CCC4)nc2C(=O)O)cc1,-,-,40µM!,-,0,-
CC(C)(C)c1ccc(NC(=O)N2CCN(c3ncccc3Cl)CC2)cc1,-,-,0,-,0,-
Cn1cc(-c2ccc(S(=O)(=O)n3ccc(/C=C/C(=O)Nc4ccccc4N)c3)cc2)cn1,-,-,0,-,0,-
CCc1ccc(NC(=O)Cn2c(=O)oc3cc(S(=O)(=O)N4CCCCCC4)ccc32)cc1,0,0,0,0,0,0
COc1ccc(C2CC(=O)c3c([nH]c(C(=O)OC4CCCCCC4)c3C)C2)cc1OC (centres undefined),0,0,89.1µM,0,0,0
CCS(=O)(=O)N1CCN(c2ccc(Nc3ncc(C(N)=O)c(NC4CC4)n3)cc2)CC1,-,-,?,-,0,-
CCN(c1ccccc1)S(=O)(=O)c1nnc(NC(=O)c2cccs2)s1,0,0,0,0,0,0
CCOc1ccc(NC(=O)Cn2c(=O)oc3cc(S(=O)(=O)N4CCC(C)CC4)ccc32)cc1,0,0,0,0,0,117.0
COc1ccc(C2CC(=O)c3c([nH]c(C(=O)OC4CCCC4)c3C)C2)cc1OC (centres undefined),0,0,0,0,0,0
CCN1CCN(Cc2ccc(-c3cc4c(N[C@H](C)c5ccccc5)ncnc4[nH]3)cc2)CC1,-,-,22.4µM,-,0,-
c1nc2nc(Nc3ccc(N4CCOCC4)cc3)nc(NC3CCCCC3)c2[nH]1,-,-,40µM!,-,0,-
c1cc(-c2cnn3cc(-c4ccc(OCCN5CCCCC5)cc4)cnc23)ccn1,-,-,34.1µM!,-,0,-
CN(C)c1ccc2cc(C(=O)N[C@@H](CCCN=C(N)CCl)C(=O)NCc3ccccc3)ccc2c1,-,-,5.62µM,-,0,-
Cc1c(F)cccc1NC(=O)Nc1ccc(Cl)c(S(=O)(=O)[C@H]2CCCNC2)c1O,-,-,0,-,-,-
[Cl][In]([Cl])[Cl],-,-,3.2µM,-,0,0
CN(C)S(=O)(=O)N(CC(=O)NCCSc1ccc(Cl)cc1)c1ccccc1,0,0,0,0,0,70
O=C(Cc1ccc(Cl)cc1)NCCc1csc2nc(-c3ccccc3F)nn12,0,0,0,0,0,120.9
Cc1ncc([N+](=O)[O-])n1CC(O)CN1CCOCC1 (centres undefined),-,-,0,-,0,-
CC[C@]1(O)CC2CN(CCc3c([nH]c4ccccc34)[C@@](C(=O)OC)(c3cc4c(cc3OC)N(C)[C@H]3[C@@](O)(C(=O)OC)[C@H](OC(C)=O)[C@]5(CC)C=CCN6CC[C@]43[C@@H]65)C2)C1 (some centres undefined),-,-,44.7µM!,-,0,-
Cc1cc(C)c2sc(N3CCN(C(=O)C4CC4)CC3)nc2c1,0,0,79µM,0,0,0
CCOc1ccccc1C(=O)Nc1ccc(-n2nncc2-c2ccccc2)cc1,0,0,0,0,0,0
Cc1cccc(CNc2ncnc3ccc(-c4cccc(Cl)c4)cc23)c1,-,-,0,-,-,-
SMILES,TSG101-PTAP inh,GALK inh,NTMT1 inh,B2AR arrestin ag,FH mod,GPR32 ag
CC1CC1C(=O)Nc1ccc([S+](=O)([O-])Nc2nccs2)cc1 (centres undefined),-,-,0,-,-,-
CC[C@H]1CN(c2nc(N)c(C(N)=O)nc2Cl)CCN1C1CCN(Cc2ccc(Cl)cc2)CC1,-,-,0,-,0,-
CNCc1ccc(-c2[nH]c3cc(F)cc4c3c2CCNC4=O)cc1,-,-,6.3µM!,-,0,-
CCCc1cc(=O)[nH]c(Nc2cc(Cl)cc(Cl)c2)n1,0,0,-,0,-,99
Cc1ccc(C)c(NC(=O)N(C)CCc2c(C)nn(C)c2C)c1,0,0,0,0,0,0
CC1CCN(c2nc3ccc(C(=O)NCCc4ccc(S(N)(=O)=O)cc4)cc3s2)CC1,0,0,89.1µM,0,0,0
C[N+](C)(CCOc1ccccc1)Cc1cccs1,-,-,14.1µM,-,0,0
CC(C)(C)c1ccc(CSc2nc3ncc(Br)cc3[nH]2)cc1,-,-,0,-,-,-
COc1cc2nc(=NC(=O)c3cccnc3)n3c(c2cc1OC)NCC3,-,-,0,-,0,-
CCCCCCCC/C=C/C(=O)O,-,-,0,-,0,0
O=C(O)c1ccc(-n2cccc2/C=C2\SC(=O)N(Cc3ccccc3Cl)C2=O)cc1,-,-,50µM,-,-,-
Cc1c(C(=O)O)[nH]c2c1C(=O)CCC2,-,-,0,-,-,-
Cc1nnsc1C(=O)Nc1ccc(-n2nc(C(F)(F)F)cc2C(F)(F)F)cc1,-,-,0,-,0,-
O=C(Cn1c(=O)n(Cc2ccc(F)cc2)c(=O)c2sc3ccccc3c21)NCc1ccccc1Cl,0,0,89µM,0,0,0
O=C(Nc1ccc(Br)cc1F)N1CC=C(c2c[nH]c3ccccc23)CC1,0,0,?,0,0,0
CCCCN(C)CC(O)Cn1cc(/C=C/C(=O)c2ccc(Br)cc2)c2ccccc21 (centres undefined),0,0,0,0,0,74
CN(C)C(=O)COC(=O)c1cc(-c2ccc(C3CCNCC3)cc2)c2ccc(-c3ccc(C(F)(F)F)cc3)cc2c1,-,-,?,-,0,-
COc1cc2ncnc(Nc3ccc(O)c(Br)c3)c2cc1OC,-,-,40µM,-,0,-
COc1ccc2cc(OCC3(C(=O)O)CN(C(=O)c4ccc(F)cc4)C3)ccc2c1,-,-,0,-,0,-
